# Measurements taken from PubChem BioAssay.
# Calls of active or inactive are those of the source.
# Columns and labels:
# [1] = system: PRMT1 (protein arginine N-methyltransferase 1); experiment: small molecules binding arginine methyltransferase PRMT1 – biochemical, small-molecule microarray, 635 nm fluorescence, primary screen (AID 1088); conditions: higher = more signal;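 further: binding of Prmt1 protein to compounds spotted on small-molecule microarray slides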
# [2] = growth effects on S. cerevisiae YJM789 – YJM789 clinical isolate, OD600, 24 h, basal, primary screen (AID 1089); conditions: higher = more signal, called active from +8 up or from −8 down;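 further: growth of clinical yeast isolate S. cerevisiae YJM 789 seeded 1000 cells per well; test concentration not given here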
# [3] = S. pombe growth modifiers, basal conditions – strain 972, OD600, 24 h, no modulator, primary screen (AID 1090);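 further: basal condition with compound alone and no growth modifier present; test concentration not given here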; conditions: S. pombe 972 growth, higher = more signal, called active from +8 up or from −8 down
# [4] = budding yeast growth modifiers under rapamycin – strain BY4716, OD600, 96 h, primary screen (AID 1091); further: test concentration not given here; conditions: S. cerevisiae BY4716 + rapamycin, higher = more signal, called active from +8 up or from −8 down
# [5] = target: Torsin-1A-interacting protein 2 (Homo sapiens) (UniProt Q8NFQ8); experiment: small molecules binding lysate-expressed LULL1 – cell lysate, human LULL1 lysate, 635/667 nm fluorescence, primary screen (AID 1092); conditions: small-molecule microarray, hLULL1 lysate binding, 635 nm fluorescence; higher = more signal;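 further: probe is lysate of COS7 cells overexpressing human LULL1; score merges per-feature 667 nm fluorescence with signal-to-noise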
# [6] = optical density change of DRC41 E. coli – strain DRC41, OD650, 24 h, E. coli filamentation project, primary screen (AID 1093);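 further: MC1000 strain lacking acrAB efflux and sulA so SOS filamentation is blocked; test concentration not given here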; conditions: E. coli DRC41 growth, higher = more signal, called active from +8 up or from −8 down
# [7] = probe aLefty2 binding to arrayed compounds – biochemical, biotinylated probe, 635/667 nm fluorescence, primary screen (AID 1094); conditions: small-molecule microarray, higher = more signal;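 further: score merges spot fluorescence near 667 nm with spot signal-to-noise ratio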
# [8] = system: Noggin (protein binding on small-molecule microarray); experiment: small molecules binding Noggin protein – biochemical, 635/667 nm fluorescence, primary screen (AID 1095); conditions: 635 nm fluorescence, higher = more signal;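 further: score merges 667 nm feature fluorescence with signal to noise over triplicate slides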
# [9] = target: Neurogenic locus notch homolog protein 3 (Homo sapiens) (UniProt Q9UM47); experiment: small molecules binding NOTCH3 protein – biochemical, 635/667 nm fluorescence, primary screen (AID 1096); conditions: small-molecule microarray, 635 nm fluorescence, higher = more signal
# [10] = probe aEGFR binding to arrayed compounds – biochemical, biotinylated probe, 635/667 nm fluorescence, primary screen (AID 1097); conditions: small-molecule microarray, higher = more signal;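 further: probe is a biotinylated anti-EGFR antibody binding compounds printed on slides; score combines fluorescence near 667 nm and signal to noise of each spot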
# [11] = system: Plasmodium falciparum Sir2 (PF13_0152, Sir2A); experiment: Plasmodium falciparum Sir2A binding compounds – biochemical, small-molecule microarray, 635 nm fluorescence, primary screen (AID 1098); conditions: fluorescence 635 nm, higher = more signal;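 further: score merges spot fluorescence intensity with its signal-to-noise ratio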
# [12] = probe aDKK1 binding to arrayed compounds – biochemical, biotinylated probe, 635/667 nm fluorescence, primary screen (AID 1099); conditions: small-molecule microarray, higher = more signal;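 further: score merges 667nm spot fluorescence with signal to noise across triplicate slides; reference of the scale not given here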
# [13] = probe aCHRDL2 binding to arrayed compounds – biochemical, biotinylated probe, 635/667 nm fluorescence, primary screen (AID 1100); conditions: small-molecule microarray, higher = more signal
# [14] = change in splice reporter luminescence, either direction, cell-based, HEK293, spliceosome inhibition project, primary screen (AID 1101); conditions: HEK293 splicing luciferase reporter, 24 h, higher = more signal, called active from +8 up or from −8 down;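 further: HEK293 cells carrying a splicing-competent luciferase reporter gene; test concentration not given here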
# [15] = target: Fibroblast growth factor 10 (Homo sapiens) (UniProt O15520); experiment: compounds binding fibroblast growth factor 10 – biochemical, small-molecule microarray, 635 nm fluorescence, primary screen (AID 1102); conditions: FGF10 binding, fluorescence 635 nm, higher = more signal
# [16] = system: glycogen synthase kinase-3 (GSK3A per assay name; protocol says GSK3B); experiment: compounds binding glycogen synthase kinase-3 – biochemical, small-molecule microarray, 635 nm fluorescence, GSK3A, primary screen (AID 1103); conditions: fluorescence 635 nm, higher = more signal; further: the record names both GSK3A and GSK3B
# [17] = target: Epidermal growth factor receptor (Homo sapiens) (UniProt P00533); experiment: compounds binding epidermal growth factor receptor – biochemical, small-molecule microarray, 635 nm fluorescence, primary screen (AID 1104); conditions: EGFR binding, higher = more signal;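 further: score merges 667 nm emission intensity with spot signal to noise over triplicate slides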
# [18] = target: Follistatin-related protein 3 (Homo sapiens) (UniProt O95633); experiment: compounds binding follistatin-related protein 3 – biochemical, small-molecule microarray, 635 nm fluorescence, primary screen (AID 1105); conditions: FSTL3 binding, higher = more signal;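 further: score merges emission near 667 nm and signal to noise per printed spot across three slides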
# [19] = target: Dickkopf-related protein 1 (Homo sapiens) (UniProt O94907); experiment: small molecules binding DKK1 protein – biochemical, small-molecule microarray, 635 nm fluorescence scan, primary screen (AID 1106); conditions: higher = more signal;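 further: score merges emission near 667 nm with signal to noise over three replicate slides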
# [20] = system: Inhibin beta A chain (activin A); experiment: small molecules binding activin A – biochemical, small-molecule microarray, 635 nm fluorescence scan, primary screen (AID 1107); conditions: INHBA, higher = more signal;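 further: mouse activin A protein probed at 4.33 µg/mL on printed slides; score merges bound-protein fluorescence near 667 nm with spot signal-to-noise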
# Sequence of Fibroblast growth factor 10 (Homo sapiens) (O15520 whole entry, looked up): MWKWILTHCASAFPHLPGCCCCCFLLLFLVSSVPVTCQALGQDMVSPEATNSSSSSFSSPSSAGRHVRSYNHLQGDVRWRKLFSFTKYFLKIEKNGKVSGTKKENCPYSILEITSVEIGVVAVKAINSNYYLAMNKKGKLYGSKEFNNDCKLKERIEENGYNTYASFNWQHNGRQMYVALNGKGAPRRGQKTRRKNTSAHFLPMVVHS
# Sequence of Torsin-1A-interacting protein 2 (Homo sapiens) (Q8NFQ8 whole entry, looked up): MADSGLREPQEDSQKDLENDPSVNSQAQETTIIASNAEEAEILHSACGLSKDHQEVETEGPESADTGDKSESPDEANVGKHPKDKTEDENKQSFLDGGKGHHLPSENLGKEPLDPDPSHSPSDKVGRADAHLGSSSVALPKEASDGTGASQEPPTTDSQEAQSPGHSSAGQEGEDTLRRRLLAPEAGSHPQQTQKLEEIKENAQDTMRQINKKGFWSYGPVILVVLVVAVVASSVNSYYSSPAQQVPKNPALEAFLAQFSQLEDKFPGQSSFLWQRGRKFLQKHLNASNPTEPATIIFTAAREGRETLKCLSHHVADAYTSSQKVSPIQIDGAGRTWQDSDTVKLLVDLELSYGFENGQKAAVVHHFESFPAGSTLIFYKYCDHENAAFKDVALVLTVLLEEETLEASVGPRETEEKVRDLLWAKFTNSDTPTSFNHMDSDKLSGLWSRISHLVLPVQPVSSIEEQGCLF
# Sequence of Neurogenic locus notch homolog protein 3 (Homo sapiens) (Q9UM47 whole entry, looked up): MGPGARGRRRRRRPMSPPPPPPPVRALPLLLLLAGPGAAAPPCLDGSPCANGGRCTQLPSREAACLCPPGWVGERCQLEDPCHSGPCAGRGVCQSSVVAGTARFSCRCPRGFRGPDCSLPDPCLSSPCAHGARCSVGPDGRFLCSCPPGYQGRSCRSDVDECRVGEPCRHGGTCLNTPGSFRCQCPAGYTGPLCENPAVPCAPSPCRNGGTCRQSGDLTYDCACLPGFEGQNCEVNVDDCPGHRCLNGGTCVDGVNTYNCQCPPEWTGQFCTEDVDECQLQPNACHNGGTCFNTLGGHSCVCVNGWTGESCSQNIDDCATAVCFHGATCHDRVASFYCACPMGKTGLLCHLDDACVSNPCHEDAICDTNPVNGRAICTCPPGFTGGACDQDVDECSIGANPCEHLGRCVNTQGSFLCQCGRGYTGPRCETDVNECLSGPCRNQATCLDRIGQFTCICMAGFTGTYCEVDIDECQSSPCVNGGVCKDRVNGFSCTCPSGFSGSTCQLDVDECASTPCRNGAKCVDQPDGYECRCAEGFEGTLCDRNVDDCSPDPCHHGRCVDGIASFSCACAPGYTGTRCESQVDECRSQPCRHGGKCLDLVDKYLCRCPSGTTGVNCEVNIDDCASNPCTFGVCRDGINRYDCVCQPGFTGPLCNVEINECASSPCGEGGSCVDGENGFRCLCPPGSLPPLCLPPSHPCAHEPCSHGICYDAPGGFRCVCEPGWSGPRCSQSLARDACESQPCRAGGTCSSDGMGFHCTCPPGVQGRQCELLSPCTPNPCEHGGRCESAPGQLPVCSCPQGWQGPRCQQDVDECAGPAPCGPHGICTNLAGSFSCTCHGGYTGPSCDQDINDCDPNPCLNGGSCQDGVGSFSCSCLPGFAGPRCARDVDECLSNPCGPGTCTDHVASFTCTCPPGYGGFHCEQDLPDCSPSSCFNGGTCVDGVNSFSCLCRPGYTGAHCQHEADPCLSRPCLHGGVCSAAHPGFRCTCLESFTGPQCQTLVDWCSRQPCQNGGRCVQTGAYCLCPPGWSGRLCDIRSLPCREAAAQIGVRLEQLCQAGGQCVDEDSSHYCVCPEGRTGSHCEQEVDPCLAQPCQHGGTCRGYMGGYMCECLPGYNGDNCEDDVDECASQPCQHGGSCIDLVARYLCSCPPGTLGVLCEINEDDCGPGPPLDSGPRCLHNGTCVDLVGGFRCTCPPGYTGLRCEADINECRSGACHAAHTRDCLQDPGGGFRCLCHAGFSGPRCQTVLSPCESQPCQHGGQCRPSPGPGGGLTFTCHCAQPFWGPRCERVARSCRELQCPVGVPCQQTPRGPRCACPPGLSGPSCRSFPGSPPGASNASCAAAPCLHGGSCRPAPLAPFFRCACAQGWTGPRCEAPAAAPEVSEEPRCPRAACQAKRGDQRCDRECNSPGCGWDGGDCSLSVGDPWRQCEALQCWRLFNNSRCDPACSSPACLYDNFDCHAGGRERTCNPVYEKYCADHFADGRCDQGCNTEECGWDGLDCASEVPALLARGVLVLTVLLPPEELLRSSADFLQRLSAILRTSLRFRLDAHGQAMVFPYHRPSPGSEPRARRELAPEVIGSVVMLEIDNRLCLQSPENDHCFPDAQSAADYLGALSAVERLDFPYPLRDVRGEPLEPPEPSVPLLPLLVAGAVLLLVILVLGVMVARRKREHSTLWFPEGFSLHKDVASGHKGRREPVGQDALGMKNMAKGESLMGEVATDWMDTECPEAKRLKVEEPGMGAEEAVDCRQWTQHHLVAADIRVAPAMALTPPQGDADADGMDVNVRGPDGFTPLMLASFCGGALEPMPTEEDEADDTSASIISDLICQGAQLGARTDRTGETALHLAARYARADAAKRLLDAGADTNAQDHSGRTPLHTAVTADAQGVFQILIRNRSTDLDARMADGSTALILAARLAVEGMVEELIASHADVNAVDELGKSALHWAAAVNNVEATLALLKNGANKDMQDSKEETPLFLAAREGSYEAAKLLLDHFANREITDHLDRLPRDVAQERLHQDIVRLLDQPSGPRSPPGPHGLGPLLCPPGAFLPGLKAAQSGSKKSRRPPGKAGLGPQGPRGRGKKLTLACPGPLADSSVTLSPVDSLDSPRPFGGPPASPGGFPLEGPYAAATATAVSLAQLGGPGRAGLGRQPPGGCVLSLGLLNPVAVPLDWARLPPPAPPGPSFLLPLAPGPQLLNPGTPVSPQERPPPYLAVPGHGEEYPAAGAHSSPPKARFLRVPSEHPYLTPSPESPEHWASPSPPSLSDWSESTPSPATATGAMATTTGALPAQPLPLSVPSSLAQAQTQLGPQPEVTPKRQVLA
# Sequence of Follistatin-related protein 3 (Homo sapiens) (O95633 whole entry, looked up): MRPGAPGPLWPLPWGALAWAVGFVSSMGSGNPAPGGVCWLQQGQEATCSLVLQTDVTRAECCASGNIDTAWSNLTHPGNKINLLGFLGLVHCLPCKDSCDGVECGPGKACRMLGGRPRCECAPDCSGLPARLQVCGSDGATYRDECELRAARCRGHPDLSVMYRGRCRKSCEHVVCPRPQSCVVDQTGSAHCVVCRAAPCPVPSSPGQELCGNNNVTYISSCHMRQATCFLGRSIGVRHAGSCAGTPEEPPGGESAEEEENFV
# Sequence of Epidermal growth factor receptor (Homo sapiens) (P00533 whole entry, looked up): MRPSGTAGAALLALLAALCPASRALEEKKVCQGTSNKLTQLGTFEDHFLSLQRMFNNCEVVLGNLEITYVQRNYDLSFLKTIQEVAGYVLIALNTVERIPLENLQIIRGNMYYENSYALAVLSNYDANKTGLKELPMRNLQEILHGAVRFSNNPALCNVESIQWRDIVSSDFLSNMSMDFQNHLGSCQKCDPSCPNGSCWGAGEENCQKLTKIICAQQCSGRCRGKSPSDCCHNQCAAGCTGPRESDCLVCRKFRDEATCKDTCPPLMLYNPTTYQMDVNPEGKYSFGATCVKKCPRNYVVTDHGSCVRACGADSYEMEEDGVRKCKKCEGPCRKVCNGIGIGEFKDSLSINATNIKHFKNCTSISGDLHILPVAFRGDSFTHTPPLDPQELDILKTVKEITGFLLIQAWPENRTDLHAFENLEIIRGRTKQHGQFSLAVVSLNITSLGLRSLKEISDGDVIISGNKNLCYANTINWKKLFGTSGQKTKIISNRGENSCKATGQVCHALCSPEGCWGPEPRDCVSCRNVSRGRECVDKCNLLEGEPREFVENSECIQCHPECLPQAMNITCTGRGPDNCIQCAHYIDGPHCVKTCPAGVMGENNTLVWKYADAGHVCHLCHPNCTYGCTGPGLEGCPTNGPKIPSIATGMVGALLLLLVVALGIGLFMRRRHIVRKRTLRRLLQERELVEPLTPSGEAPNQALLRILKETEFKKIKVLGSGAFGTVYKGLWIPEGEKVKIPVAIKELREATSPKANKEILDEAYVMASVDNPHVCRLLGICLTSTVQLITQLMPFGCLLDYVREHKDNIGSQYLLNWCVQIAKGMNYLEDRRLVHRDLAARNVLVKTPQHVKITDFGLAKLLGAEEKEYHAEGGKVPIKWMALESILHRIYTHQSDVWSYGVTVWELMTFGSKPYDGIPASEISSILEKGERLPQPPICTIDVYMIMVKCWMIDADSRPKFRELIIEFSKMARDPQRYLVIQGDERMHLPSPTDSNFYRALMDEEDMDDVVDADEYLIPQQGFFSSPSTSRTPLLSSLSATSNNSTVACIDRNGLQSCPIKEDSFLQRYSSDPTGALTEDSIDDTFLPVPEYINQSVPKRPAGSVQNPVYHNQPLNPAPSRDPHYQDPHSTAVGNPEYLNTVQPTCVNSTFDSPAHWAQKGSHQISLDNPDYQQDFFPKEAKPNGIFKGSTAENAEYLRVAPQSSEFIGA
# Sequence of Dickkopf-related protein 1 (Homo sapiens) (O94907 whole entry, looked up): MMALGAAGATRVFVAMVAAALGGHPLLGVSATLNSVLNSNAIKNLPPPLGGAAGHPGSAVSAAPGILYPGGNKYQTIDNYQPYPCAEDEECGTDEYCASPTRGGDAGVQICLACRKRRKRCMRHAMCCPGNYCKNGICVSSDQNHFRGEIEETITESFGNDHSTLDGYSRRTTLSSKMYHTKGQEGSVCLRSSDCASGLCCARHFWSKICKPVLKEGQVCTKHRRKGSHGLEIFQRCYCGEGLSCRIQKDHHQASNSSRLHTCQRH
smiles,measurement,setting,value
NC(=O)NCC#Cc1ccc2c(c1)[C@]1(C(=O)N2)[C@H](c2ccc(O)cc2)N2[C@H](c3ccccc3)[C@H](c3ccccc3)OC(=O)[C@H]2[C@@H]1C(=O)NC[C@H](O)c1ccccc1,composite z-score,[1],-0.0161
same,z-score,[2],-0.195 (inactive)
same,z-score,[3],0.207 (inactive)
same,z-score,[4],-0.0001 (inactive)
same,composite z-score,[5],-0.383
same,z-score,[6],0.821 (inactive)
same,composite z-score,[7],-0.0435
same,composite z-score,[8],-2.14
same,composite z-score,[9],-0.91
same,composite z-score,[10],-0.276
same,composite z-score,[11],-0.227
same,composite z-score,[12],0.004
same,composite z-score,[13],0.725
same,z-score,[14],-0.647 (inactive)
same,composite z-score,[15],-1.39
same,composite z-score,[16],-0.964
same,composite z-score,[17],-1.2
same,composite z-score,[18],-2.26
same,composite z-score,[19],-1.53
same,composite z-score,[20],-1.82
COCC(=C=CC[C@@H](O)c1ccccc1OCCO)C[C@@H](O)c1ccccn1,composite z-score,[1],1.29
same,z-score,[2],-0.108 (inactive)
same,z-score,[3],-1.4 (inactive)
same,z-score,[4],-0.856 (inactive)
same,composite z-score,[5],2.97
same,z-score,[6],-0.224 (inactive)
same,composite z-score,[7],-0.0825
same,composite z-score,[8],0.416
same,composite z-score,[9],0.88
same,composite z-score,[10],-0.0512
same,composite z-score,[11],0.378
same,composite z-score,[12],-0.0661
same,composite z-score,[13],-0.0356
same,z-score,[14],0.141 (inactive)
same,composite z-score,[15],0.457
same,composite z-score,[16],0.207
same,composite z-score,[17],-0.0982
same,composite z-score,[18],0.322
same,composite z-score,[19],0.0514
same,composite z-score,[20],0.639
CC(C)NC(=O)[C@@H]1c2ccccc2C(=O)N(Cc2cc(C(F)(F)F)cc(C(F)(F)F)c2)[C@H]1c1ccc(CO)cc1,composite z-score,[1],1.46
same,z-score,[2],-0.245 (inactive)
same,z-score,[3],-0.593 (inactive)
same,z-score,[4],-0.517 (inactive)
same,composite z-score,[5],2.4
same,z-score,[6],-0.216 (inactive)
same,composite z-score,[7],-0.0107
same,composite z-score,[8],0.598
same,composite z-score,[9],1.04
same,composite z-score,[10],-0.0248
same,composite z-score,[11],0.46
same,composite z-score,[12],0.178
same,composite z-score,[13],0.226
same,z-score,[14],0.0833 (inactive)
same,composite z-score,[15],0.312
same,composite z-score,[16],0.811
same,composite z-score,[17],-0.0125
same,composite z-score,[18],0.504
same,composite z-score,[19],0.307
same,composite z-score,[20],0.325
O=C(O)[C@]1(CCS(=O)(=O)c2ccccc2)N=C(c2ccc(OCCCO)cc2)O[C@@H]1c1ccccc1,composite z-score,[1],0.464
same,z-score,[2],-0.15 (inactive)
same,z-score,[3],-2.3 (inactive)
same,z-score,[4],-0.961 (inactive)
same,composite z-score,[5],3.4
same,z-score,[6],0.0201 (inactive)
same,composite z-score,[7],0.337
same,composite z-score,[8],-0.116
same,composite z-score,[9],-0.687
same,composite z-score,[10],0.0021
same,composite z-score,[11],0.74
same,composite z-score,[12],1.21
same,composite z-score,[13],1.04
same,z-score,[14],0.149 (inactive)
same,composite z-score,[15],0.216
same,composite z-score,[16],0.439
same,composite z-score,[17],-0.422
same,composite z-score,[18],-0.564
same,composite z-score,[19],-0.402
same,composite z-score,[20],0.849
CN1C(=O)C2C=CC(C(O)C3CCCCC3)N(N(c3ccccc3)c3ccccc3)C2C1=O (stereo not given),composite z-score,[1],0.102
same,z-score,[2],0.345 (inactive)
same,z-score,[3],1.25 (inactive)
same,z-score,[4],0.4 (inactive)
same,composite z-score,[5],2.5
same,z-score,[6],-0.989 (inactive)
same,composite z-score,[7],0.368
same,composite z-score,[8],-0.539
same,composite z-score,[9],-0.396
same,composite z-score,[10],0.114
same,composite z-score,[11],-0.941
same,composite z-score,[12],0.993
same,composite z-score,[13],0.895
same,z-score,[14],1.12 (inactive)
same,composite z-score,[15],0.189
same,composite z-score,[16],-1.14
same,composite z-score,[17],-1.34
same,composite z-score,[18],-1.14
same,composite z-score,[19],-1.28
same,composite z-score,[20],1.48
CN(C)C(=O)[C@@]1(Cc2ccccc2N=[N+]=[N-])N=C(c2ccc(OCCCO)cc2)O[C@H]1c1ccccc1N=[N+]=[N-],composite z-score,[1],1.56
same,z-score,[2],0.506 (inactive)
same,z-score,[3],-2.68 (inactive)
same,z-score,[4],3.01 (inactive)
same,composite z-score,[5],2.87
same,z-score,[6],0.239 (inactive)
same,composite z-score,[7],0.505
same,composite z-score,[8],0.126
same,composite z-score,[9],1.06
same,composite z-score,[10],0.387
same,composite z-score,[11],0.974
same,composite z-score,[12],1.19
same,composite z-score,[13],0.7
same,z-score,[14],-0.167 (inactive)
same,composite z-score,[15],0.817
same,composite z-score,[16],1.29
same,composite z-score,[17],0.284
same,composite z-score,[18],0.347
same,composite z-score,[19],0.0393
same,composite z-score,[20],1.28
CCOC(=O)C[C@H]1[C@H](OC(=O)c2ccc(C(=O)c3ccccc3)cc2)[C@@H](NC(=O)C2CCCCC2)c2cc(OCCCO)ccc2N1C(=O)Cc1ccc(OC)cc1,composite z-score,[1],0.623
same,z-score,[2],-0.989 (inactive)
same,z-score,[3],0.0425 (inactive)
same,z-score,[4],-0.0492 (inactive)
same,composite z-score,[5],0.603
same,z-score,[6],0.332 (inactive)
same,composite z-score,[7],0.0044
same,composite z-score,[8],0.544
same,composite z-score,[9],0.88
same,composite z-score,[10],0.0408
same,composite z-score,[11],0.331
same,composite z-score,[12],0.765
same,composite z-score,[13],0.7
same,z-score,[14],0.0309 (inactive)
same,composite z-score,[15],0.547
same,composite z-score,[16],0.328
same,composite z-score,[17],0.285
same,composite z-score,[18],0.459
same,composite z-score,[19],0.0351
same,composite z-score,[20],0.666
Cc1cc(C)c(C(O)C2C=CC3C(=O)N(c4ccccc4)C(=O)C3N2Nc2ccccc2)c(C)c1 (stereo not given),composite z-score,[1],1.56
same,z-score,[2],0.839 (inactive)
same,z-score,[3],0.483 (inactive)
same,z-score,[4],0.0441 (inactive)
same,composite z-score,[5],3.47
same,z-score,[6],-1.02 (inactive)
same,composite z-score,[7],0.506
same,composite z-score,[8],0.0982
same,composite z-score,[9],1.05
same,composite z-score,[10],0.178
same,composite z-score,[11],1.52
same,composite z-score,[12],1.17
same,composite z-score,[13],0.849
same,z-score,[14],-0.62 (inactive)
same,composite z-score,[15],0.964
same,composite z-score,[16],1.2
same,composite z-score,[17],0.403
same,composite z-score,[18],0.939
same,composite z-score,[19],-0.167
same,composite z-score,[20],0.242
Cc1ccc(S[C@]2(C(=O)NCC(C)C)CC(=O)N(C3CCCCC3)[C@@H]2c2ccc(CO)cc2I)cc1,composite z-score,[1],1.56
same,z-score,[2],-0.525 (inactive)
same,z-score,[3],0.293 (inactive)
same,z-score,[4],-0.0866 (inactive)
same,composite z-score,[5],2.59
same,z-score,[6],0.12 (inactive)
same,composite z-score,[7],0.11
same,composite z-score,[8],0.165
same,composite z-score,[9],1
same,composite z-score,[10],-0.276
same,composite z-score,[11],0.42
same,composite z-score,[12],0.0006
same,composite z-score,[13],0.421
same,z-score,[14],-1.4 (inactive)
same,composite z-score,[15],0.231
same,composite z-score,[16],0.296
same,composite z-score,[17],0.21
same,composite z-score,[18],0.468
same,composite z-score,[19],-0.147
same,composite z-score,[20],0.83
